Assay [1] is described as follows: qHTS assay to identify small molecule antagonists of the retinoid acid receptor (RAR) signaling pathway - cell viability counter screen (AID 1159551). Note: nearly all actives have a fitted effect of over 35% in size. In short, it runs like this: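 C3RL4 cells were seeded overnight at 37 C, then treated with compounds plus 1 uM (final) retinol for 6 h at 37 C. Viability was read as ATP by CellTiter-Glo luminescence after 30 min at room temperature.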
(In general: qHTS replaces the single test concentration by a dilution series.)

The nature of assay [2]: qHTS assay to identify small molecule antagonists of the retinoic acid receptor (RAR) signaling pathway (AID 1159552; note: nearly all actives have a fitted effect of over 50% in size; note: potency is the fitted concentration of half-maximal effect). In short, it runs like this:
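Readout: luciferase luminescence, 30 min post-reagent at RT. Setup: C3RL4 RARE reporter cells, compounds plus retinol 1 uM final, 6 hr incubation at 37 C and 5% CO2.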

Assay [3] can be described thus: qHTS assay to identify small molecule agonists of the RXR signaling pathway - cell viability counter screen (AID 1159529).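 For activity change, negative = cytotoxicity: HEK 293T cells carrying an RXR-alpha UAS beta-lactamase reporter; series mostly up to about 77 µM.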 Note: nearly all actives have a fitted effect of over 50% in size. Note: potency is the fitted concentration of half-maximal effect. In a few lines:
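Same-well viability check after the LiveBLAzer FRET read: CellTiter-Glo added, luminescence measured after 30 min at room temperature. Reporter HEK 293T cells had been treated with compounds for 16 hr following a 5 hr preincubation.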

Assay [4] can be described thus: qHTS assay to identify small molecule agonists of the retinoic acid receptor (RAR) signaling pathway (AID 1159553). Note: potency is the fitted concentration of half-maximal effect. In short, it runs like this: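 C3RL4 cells carrying a RARE luciferase reporter were plated overnight at 37 C, then exposed to compounds in DMSO for 6 hr at 37 C and 5% CO2. Luminescence was read 30 min after luciferase reagent addition at room temperature.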

Assay [5] is described as follows: qHTS assay to identify small molecule antagonists of the estrogen related receptor (ERR) signaling pathway - cell viability counter screen (AID 1224818).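 Note: series mostly up to about 46 µM; viability measured after 17.5 h of compound exposure.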 In short, it runs like this:
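ERR reporter cells plated 6 h at 37 C/5% CO2, then compounds in DMSO pin-transferred and incubated 17.5 h at 37 C. Viability read as CellTiter-Fluor fluorescence after 30 min at 37 C.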

The nature of assay [6]: qHTS assay to identify small molecule antagonists of the estrogen related receptor (ERR) signaling pathway (AID 1224819;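 note: luminescence from an ERR-driven luciferase reporter measured with One-Glo reagent; series mostly up to about 46 µM; nearly all actives have a fitted effect of over 50% in size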). In short, it runs like this:
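ERR reporter cells were plated at 2,000 cells/well and left 6 h at 37 C/5% CO2 before pin-tool transfer of compounds in DMSO. After 18 h at 37 C, One-Glo was added and luminescence was read 30 min later at room temperature.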

Assay [7] in a line: qHTS assay to identify small molecule agonists of the estrogen related receptor (ERR) signaling pathway (AID 1224820). In short, it runs like this:
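Quantitative HTS of the LOPAC library used NTP ERR reporter cells treated 18 h at 37 C. Signal is luminescence after One-Glo addition and a 30 min room-temperature incubation.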

The subject of assay [8] is estrogen-related receptor alpha (ERRalpha) with PGC-1alpha coactivator, human. The experiment in a line: qHTS assay to identify small molecule antagonists of the estrogen related receptor signaling pathway with the pleiotropic PPARgamma coactivator (PGC) (AID 1224821; calls by dose curve;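 note: series mostly up to about 46 µM; lower luminescence signal means antagonism of PGC/ERR signalling; nearly all actives have a fitted effect of over 50% in size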). In short, it runs like this:
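Quantitative HTS for antagonism: PGC/ERR cells received compounds after 6 h attachment and were incubated 18 h at 37 C, with luminescence (One-Glo) as the endpoint.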

The nature of assay [9]: qHTS assay to identify small molecule antagonists of the estrogen related receptor signaling pathway with the pleiotropic PPARgamma coactivator (PGC) cell viability counter screen (AID 1224822; note: series mostly up to about 46 µM). In a few lines:
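PGC/ERR cells were seeded at 2,000 cells/well, rested 6 h at 37 C/5% CO2, then given compounds in DMSO by pin tool and incubated 17.5 h at 37 C. Viability came from CellTiter-Fluor fluorescence after 30 min.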

Molecules are shown by their SMILES. Records with an inconclusive call do not appear. Entries that show only a call come without a potency. A number with no mark means an inactive call. Active and inactive are the calls of the source. Unless noted, calls come from the whole dose curve; as a rule, active = well fitted curve in the direction sought with a large enough effect in the repeat runs; inconclusive = weak or mixed curves; inactive = no such curve, though single readings can be large; an effect the other way counts as inactive or inconclusive.

Take `CN(CCCN1c2ccccc2CCc2ccccc21)CC(=O)c1ccc(Cl)cc1`: in assay [1], the call was inactive. Also, the Potency result in assay [2] was “inactive”.
With `Nc1ccc2ccccc2c1S(=O)(=O)O`, in assay [3], the Potency result was “inactive”. For the same compound, the call in assay [1] was inactive. In assay [4], the Potency is 24.8 µM (active).
As to `CCC(=O)O[C@]1(C(=O)SCF)[C@H](C)C[C@H]2[C@@H]3C[C@H](F)C4=CC(=O)C=C[C@]4(C)[C@@]3(F)[C@@H](O)C[C@@]21C`, the Potency result in assay [3] and in assay [4] was “inactive” in each case. The outcome in assay [1] was inactive.
Turning to `CCCCCCOc1ccc(N)cc1`, the result in assay [1] was inactive. For the same compound, the Potency entry in assay [2] was “inactive”. Further, in assay [4], the Potency was 10.9 µM (active).
In the case of `Cc1ccc(C=O)s1`, the outcome in assay [1] was inactive. In addition, in assay [2], the Potency entry is “inactive”.
With `CC1=C(CC(=O)O)c2cc(F)ccc2/C1=C\c1ccc(S(C)(=O)=O)cc1`, the Potency entry in assay [3], in [2] and in assay [4] was “inactive” throughout. The compound was classed as inactive in assay [1], in assay [5], in assay [6], in assay [7], in assay [8] and in [9].
For `CCNCCO`, the Potency result in [3] and in [4] was “inactive” in each case. Further, the compound was classed as inactive in assay [1].
With `CC(C)C1=CC2=CC[C@@H]3[C@](C)(CCC[C@@]3(C)C(=O)O)[C@H]2CC1`, the call in [1] was inactive. Also, the Potency entry in [2] and in assay [4] was “inactive” each time.
Turning to `CN(C)C(=O)NC1(c2ccccc2)CCN(CCC[C@]2(c3ccc(Cl)c(Cl)c3)CCCN(C(=O)c3ccccc3)C2)CC1`, the activity change, negative = cytotoxicity in assay [1] was -1.37% [at 19 µM].
Regarding `CCCOc1ccc2c(c1)CC[C@@H]1[C@@H]2CC[C@]2(C)C(OC)CC[C@@H]12` (some centres not stated), the compound was classed as inactive in assay [1]. Moreover, the Potency result in assay [2] and in assay [4] was “inactive” throughout.
As to `C[C@]12C(=O)OC(=O)[C@H]1[C@H]1C=C[C@@H]2C1`, the compound was called inactive in [1]. In addition, in [2], the Potency result was “inactive”.
As to `CCOc1ccccc1N`, the compound was called inactive in assay [1]. In addition, the Potency entry in assay [2] and in assay [4] was “inactive” throughout.
`COc1ccc2nc(NC(=O)Nc3ccccc3)sc2c1`: the result in [1] was inactive.
On to `O=C(O)c1ccccc1Nc1cc(Cl)ccc1C(=O)O`, for which the activity change, negative = cytotoxicity in assay [1] was -3.95% [at 19 µM]. Besides, the activity, negative = inhibition in assay [2] was -145% [at 19 µM].
As to `CCOC(=O)CS`, the Potency result in assay [3] and in [4] was “inactive” each time. In [1], the outcome was inactive. Further, the Potency in assay [2] was 28.1 µM (active).
As to `Cc1ccccc1C(=O)Nc1ccc(C(=O)N2CCCC(O)c3cc(Cl)ccc32)c(C)c1` (configuration not stated), the compound was classed as inactive in assay [1]. Also, in assay [4], the Potency entry is “inactive”.
As to `CCCCOc1cc(C(=O)NCCN(CC)CC)c2ccccc2n1`, the result in [1] was inactive. Also, the Potency result in [2] and in assay [4] was “inactive” each time.
For the compound `CCc1cc(Cl)c(OC)c(C(=O)NC[C@@H]2CCCN2CC)c1O`, in assay [1], the call was inactive.
Turning to `CC(C)(C)c1ccc(OC(=O)c2ccccc2O)cc1`, the Potency in assay [3] is 49 µM (active); in [4], 1.09 µM (active). In addition, in [1], the compound was called inactive. Further, in assay [2], the Potency entry was “inactive”.
For the compound `CCOC(=O)C1CC(=O)C(=C(O)C2CC2)C(=O)C1` (configuration not stated), the Potency result in [3], in assay [2] and in assay [4] was “inactive” in each case. Also, in assay [1], the compound was classed as inactive.
For the compound `CCCCCCCCCCCCCCCCOP(=O)([O-])OCC[N+](C)(C)C`, the outcome in assay [1] was inactive. Besides, the Potency entry in [2] and in assay [4] was “inactive” each time.
Regarding `CCc1cc2cc(OC)c(OC)cc2c(Cc2ccccc2)n1`, the Potency entry in assay [4] was “inactive”.
With `Cc1nc(N)nc(N)c1-c1ccc(Cl)c(Cl)c1`, the compound was called inactive in [1]. Also, the Potency result in assay [2] and in assay [4] was “inactive” in each case.
Regarding `C[C@]12CCC(=O)C=C1CC[C@@H]1[C@@H]2CC[C@@]2(C)[C@H]1CC[C@]2(O)C(=O)CO`, the Potency entry in assay [3], in assay [2] and in assay [4] was “inactive” in each case. Further, the result in assay [1], in assay [5], in [6], in assay [7], in assay [8] and in assay [9] was inactive.
Take `CC(C)O`: the result in assay [1] was inactive.
In the case of `CCC(=O)c1ccc2c(c1)N(CCCN(C)C)c1ccccc1S2`, the call in assay [1] was inactive. The Potency entry in assay [4] was “inactive”.
For `COc1cc2c(cc1N)oc1ccccc12`, in assay [1], the compound was classed as inactive. The Potency result in assay [2] is “inactive”. Moreover, the Potency in assay [4] was 12.5 µM (active).
For `CN1CCN(C2=Nc3ccccc3Oc3ccc(Cl)cc32)CC1`, the compound was called inactive in assay [1], in assay [5], in assay [6], in assay [7], in [8] and in [9]. Besides, the Potency entry in assay [2] and in assay [4] was “inactive” in each case.
Turning to `CCCCCCCCCCCCOCCOS(=O)(=O)O`, the result in assay [1] was inactive. Further, the Potency result in [2] and in assay [4] was “inactive” in each case.
On to `CC(C)=CCCC(C)CCOC=O` (configuration not stated), for which the outcome in assay [1] was inactive. Also, the Potency result in assay [2] is “inactive”.
`O=C(CC(=O)C(F)(F)F)c1ccccc1`: the outcome in assay [1] was inactive. For the same compound, the Potency entry in assay [2] is “inactive”. In addition, in assay [4], the Potency was 22 µM (active).
As for `CC1(C)O[C@@H]2C[C@H]3[C@@H]4CCC5=CC(=O)CC[C@]5(C)[C@@]4(F)[C@@H](O)C[C@]3(C)[C@]2(C(=O)CCl)O1`, the call in assay [1] was inactive. Besides, the Potency entry in [4] is “inactive”.
Turning to `CC(C)NC[C@@H](O)COc1cccc2ccccc12`, the compound was classed as inactive in [1]. Moreover, the Potency result in [2] and in [4] was “inactive” throughout.
For the compound `ICCc1ccccc1`, the result in [1] was inactive.

These data come from PubChem BioAssay (Tox21).
